Out of some 320,000 compounds screened, about 2,100 (0.66%) were called active. Not shown: some 53% with an inconclusive outcome. This is one part of a sample in which actives are shown more often than they occur. Calls follow the shape of the dose curve; as a rule, active = well fitted inhibition curve with a large enough effect in the signal ratio, with a control signal flat (not every such curve was filed as active); inconclusive = small, poorly fitted or top-dose-only effect, or effect the other way, or a change in a side signal; inactive = flat fitted curve, though single readings scatter; the % refers to the signal ratio.
assay: qHTS Assay for Lipid Storage Modulators in Drosophila S3 Cells; settings: BODIPY lipid droplet fluorescence, 18-24 h, cells fed with added oleic acid; cell number change: measured here: cell count max response; series mostly up to 46.1 µM;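 as to cell number change: cells counted by Cell Tracker Red CMTPX staining in the red channel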; as to lipid storage change, negative = inhibition: % is scaled to controls: 0 for no effect and ±100 for the full control effect
Outline: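 Drosophila S3 cells got compounds at several concentrations plus oleic acid (400 uM solution). Laser-scanning cytometry with 488 nm excitation read lipid droplets at 500-530 nm and cells at 575-640 nm. Percent activity was relative to 20 uM Triacsin C.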
Potency is read from the fitted curve at half-maximal effect.

SMILES | Potency | cell number change [%] | lipid storage change, negative = inhibition
CCc1ccc(C(=O)NNC(=O)c2ccc(OCC(=O)N3CCOCC3)c(OC)c2)cc1 | inactive | -13.6 | –
CC(=O)Nc1cc(NC(C)=O)cc(C(=O)OCC(=O)N2CC(C)OC(C)C2)c1 (configuration not stated) | 25.9 µM (active) | -18.5 | –
CCC1CN(C(=O)N2CCC(C(=O)NCc3ccccc3C)CC2)c2ccccc2O1 (configuration not stated) | 3.66 µM (active) | -0.59 | –
CC(=O)Oc1ccc2nc(-c3cccs3)oc(=O)c2c1 | inactive | -22.5 | –
CCOC(=O)[C@H]1[C@H]2COc3ccc(OC)cc3[C@@H]2N2C(=O)c3ccc(Cl)cc3NC(=O)[C@@]12C | 4.11 µM (active) | -6.2 | –
CCCCNC(=O)C1CCN(S(=O)(=O)c2cnc[nH]2)CC1 | 18.4 µM (active) | -1.76 | –
CCCc1nnc(NC(=O)CS(=O)(=O)c2ccccc2)s1 | inactive | -20 | –
Cc1cc(NC(=O)COc2ccc3oc4ccccc4c3c2)no1 | inactive | -12.8 | –
CC(=O)c1ccc(OCc2cc(C(=O)N(C)Cc3cc(C)no3)no2)cc1 | inactive | -2.95 | –
COc1cccc(NC(=O)[C@@H]2CCCN2C(=O)[C@@H]2Cc3ccccc3CN2C(=O)OC(C)(C)C)c1 | inactive | -9.43 | –
COC(=O)CC1C(=O)NC2CCCCC2N1C(=O)c1ccccc1 (configuration not stated) | inactive | -6.42 | –
COc1ccc(NC(=O)C2CC(c3c(F)cccc3Cl)=NO2)cc1OC (configuration not stated) | inactive | -11.7 | –
O=C(O)c1cc2ncc(-c3[nH]ncc3[N+](=O)[O-])cn2n1 | inactive | 25.8 | –
O=C(CSc1nc2ccccc2s1)N1c2ccccc2Sc2ccccc21 | inactive | -7.47 | –
CCOc1ccc(S(=O)(=O)N2CCCC(C(=O)NCc3ccncc3)C2)cc1C (configuration not stated) | inactive | 9.24 | –
COc1ccc(N(CC(=O)NC2CCCC2)C(=O)Cn2nnc(-c3ccc(F)cc3)n2)cc1 | inactive | 7.89 | –
CCc1nnc(NS(=O)(=O)c2ccc(NC(=O)c3ccco3)cc2)s1 | inactive | -17.4 | –
CC(C)=C1C2CCC1C(C(=O)Nc1cc(C)cc(C)c1)C2C(=O)O (configuration not stated) | inactive | 13.2 | –
COc1ccc(NS(=O)(=O)c2ccc(C)c(C(=O)O)c2)cc1 | 25.9 µM (active) | -20.6 | –

SMILES | Potency | cell number change [%] | lipid storage change, negative = inhibition
CC(=O)c1cccc(NS(=O)(=O)c2ccc(N/C=C/C(=O)c3ccc(F)cc3)cc2)c1 | inactive | -28.4 | –
CCCCN(C(=O)c1ccc(NC2CC2)c([N+](=O)[O-])c1)c1c(N)n(CCCC)c(=O)[nH]c1=O | inactive | – | –
COc1ccc(OC)c2sc(NC(=O)c3ccc(S(=O)(=O)N4CCOCC4)cc3)nc12 | inactive | 4.36 | –
Cc1c(C(=O)NCc2cccnc2)oc2ccc(S(=O)(=O)N3CCCCCC3)cc12 | inactive | – | –
O=C(c1ccccn1)N(CC1CCCO1)C1(C(=O)NC2CCCCC2)CCCCC1 (configuration not stated) | inactive | -0.121 | –
COCCCn1c(=N)c(C(=O)NCC2CCCO2)cc2c(=O)n3cccc(C)c3nc21 (configuration not stated) | inactive | -13.4 | –
CCc1cc(=O)oc2c3c(cc(OCC(=O)NCc4ccncc4)c12)OC(C)(C)CC3 | inactive | 18.3 | –
Cc1onc(-c2ccccc2)c1C(=O)Nc1ccncc1 | inactive | 12.5 | –
Cc1ccc(S(=O)(=O)CNC(=O)c2ccccc2)cc1 | inactive | 10 | –
CCOC(=O)c1c(NC(=O)CSc2nnc(C)s2)sc2c1CCCCC2 | inactive | -12.5 | –
COc1ccc(S(=O)(=O)N(C)c2ccc(C(=O)N3CCCC3)cc2)cc1OC | 0.326 µM (active) | -7.14 | –
COc1ccc(NC(=O)CSCC(=O)N=c2sccn2C)cc1 | inactive | 23.3 | –
O=C(O)CCCCCCCCCC[n+]1ccccc1 | inactive | 3.19 | –
CCCOc1ccc(/C=C2\SC(N)=NC2=O)cc1OC | inactive | 8.06 | –
Cc1c(NC(=O)Nc2ccc([N+](=O)[O-])cc2)c(=O)n(-c2ccccc2)n1C | inactive | -0.0298 | –
COc1cc(/C=C2\SC(=S)N(CCC(=O)Nc3ccccc3)C2=O)cc(OC)c1OC | – | 15 | -5.12% [at 9.22 µM] (inactive)
Cn1ccs/c1=N\S(=O)(=O)c1ccc(F)cc1 | inactive | – | –
CCOC(=O)COc1ccc(S(=O)(=O)Nc2ccc(C)cc2)cc1 | inactive | 11.3 | –
COc1ccc(S(=O)(=O)Nc2c(C(=O)O)[nH]c3ccccc23)cc1OC | inactive | 2.12 | –

SMILES | Potency | cell number change [%] | lipid storage change, negative = inhibition
N=c1oc2ccc(Br)cc2cc1C(=O)NC1CCCCCC1 | inactive | -5.41 | –
O=C(CSc1ccccc1)Nc1nnc(C2CC2)s1 | inactive | 6.15 | –
Cc1nn(CCC(=O)N2CCN(S(=O)(=O)c3ccccc3)CC2)c(C)c1C | inactive | 24.4 | –
O=C(Nc1ccc(NC(=O)c2cccc([N+](=O)[O-])c2)cc1)c1cccc([N+](=O)[O-])c1 | inactive | -4.74 | –
Cn1c(SCC(=O)Nc2ccc(Cl)cc2F)nnc1-c1ccco1 | 23.1 µM (active) | 9.91 | –
CCc1c(C)sc(NC(=O)C2CC2)c1C(=O)OC(C)C | 1.3 µM (active) | -47.8 | –
COc1ccc(NC(=O)c2ccc3c(=O)n(CC4CCCO4)c(=S)[nH]c3c2)c(OC)c1 (configuration not stated) | inactive | 0.833 | –
CCOC(=O)C1=C(C)NC(C)=C(C(=O)OCC)C1C | inactive | 8.56 | –
CCOC(=O)CNC(=O)N1CCCC(C(=O)c2cc(C)c(OC)c(C)c2)C1 (configuration not stated) | inactive | 16.3 | –
CN(C)CCCNCCCNC(=O)/C(=N\O)c1ccccn1 | inactive | 11.1 | –
CCOC(=O)c1sc(Nc2cccc(C)c2C)nc1C | inactive | – | –
Cc1cc(C)n(-c2nnc(C)n2/N=C/c2ccccc2O)n1 | 18.4 µM (active) | -5.58 | –
CC(C)[C@H](NC(=O)c1ccco1)C(=O)NCc1ccccc1 | inactive | 17.1 | –
N#CC1(NC(=O)COc2ccc(S(=O)(=O)N3CCCC3)cc2[N+](=O)[O-])CCCCC1 | inactive | -3.48 | –
O=C(Cc1ccc(Cl)cc1)NNC(=O)C1CC=CCC1C(=O)O (configuration not stated) | 18.4 µM (active) | – | –
O=C(CN1C(=O)C2CC=CCC2C1=O)NC1=NCCS1 (configuration not stated) | inactive | 4.96 | –
Cc1ccc(C)c(N2CCN(C(=O)c3ccccc3Br)CC2)c1 | inactive | 10.9 | –
COc1cccc(NC(=O)COC(=O)CCn2c(C)csc2=O)c1 | inactive | -50 | –
